This is part of a sample that, as a whole, favours compounds with a hit. Of some 79,000 tested, about 15% had one in any assay. A number with no mark means an inactive call. Active and inactive are the calls of the source. Cut-off read from the data, not from the text of the source: active = growth inhibition above about 70%; inactive = the rest. Where a SMILES comes first, the peptide text is derived from it. The star is where a group is joined. Cbz = O=C(OCc1ccccc1)*
What was measured:
[1] = NCI Yeast Anticancer Drug Screen. Data for the rad50 strain (AID 155);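 note: 0% = growth of vehicle-only cultures of the same strain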; settings: S. cerevisiae rad50 strain growth inhibition; at 50.0 µM; active compounds read high
How it was run: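 Cells are treated with compound, grown, and their growth is then scored against vehicle-only cultures of the same repair-deficient yeast strain.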

[2] = NCI Yeast Anticancer Drug Screen. Data for the mec2-1 strain (AID 157); settings: S. cerevisiae mec2-1 strain, at 50.0 µM, active compounds read high
How it was run: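 Using mec2-1 yeast: add compound, measure growth, express inhibition versus vehicle-treated cultures.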

[3] = NCI Yeast Anticancer Drug Screen. Data for the sgs1 mgt1 strain (AID 161);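 note: 0% = growth of cultures given vehicle only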; settings: S. cerevisiae sgs1 mgt1 strain, at 50.0 µM, active compounds read high
How it was run: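 This yeast growth screen uses a strain with defined DNA-repair lesions; compound-treated growth is compared with vehicle-treated growth.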

[4] = NCI Yeast Anticancer Drug Screen. Data for the cln2 rad14 strain (AID 165);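 note: 0% = growth equal to vehicle treated cultures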; settings: S. cerevisiae cln2 rad14 strain, at 50.0 µM, active compounds read high
How it was run: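 Yeast strain cln2 rad14, bearing defects in cell cycle control and DNA repair, serves as the test system; values reflect growth inhibition compared with vehicle.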

[5] = NCI Yeast Anticancer Drug Screen. Data for the bub3 strain (AID 167); settings: S. cerevisiae bub3 mutant strain, at 50.0 µM, active compounds read high
How it was run: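 Part of a panel of yeast mutants defective in DNA damage repair or cell cycle regulation. Each strain is grown with compound, and inhibition is calculated relative to solvent-treated cultures.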

[6] = NCI Yeast Anticancer Drug Screen. Data for the mlh1 rad18 strain (AID 175); settings: S. cerevisiae mlh1 rad18 strain growth inhibition; at 50.0 µM; active compounds read high
How it was run: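 Steps: expose repair-defective yeast to compound; measure growth; express inhibition against vehicle-treated controls.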

Structure (SMILES)	growth inhibition [1]	growth inhibition [2]	growth inhibition [3]	growth inhibition [4]	growth inhibition [5]	growth inhibition [6]
C=C(C)C1CCC2(C)CC3C(=C)CC(O)C(O)C3(C)CCC12 (stereo unspecified)	48.2%	88.8% (active)	90.8% (active)	90% (active)	90.2% (active)	89.5% (active)
CCCNC(=O)N(CCN(C)C)S(=O)(=O)c1ccc(Cl)cc1	-38.9%	-6.75%	-13.6%	-18.9%	-21.1%	-17.4%
Cc1nnc2sc(Cl)nn12	26.9%	48.8%	48.1%	17.7%	12.9%	22.8%
CN1CCCC(C(O)c2ccccc2)S1(=O)=O (stereo unspecified)	17.2%	23.4%	-1.3%	9.65%	29.4%	14.3%
Cc1ccc(-c2c(C#N)c(-c3ccccc3)c(C#N)c(=O)n2NS(=O)(=O)c2ccc(C)cc2)cc1	3.65%	28.1%	17.1%	18.7%	18.2%	23.3%
CCCCCCCCCCCCCCCCCC(=O)N/N=C/c1ccccc1OC	7.05%	11.9%	9.25%	-1.6%	-2.05%	28.1%
Cc1cc2ncn(C3CCCCO3)c2cc1C (stereo unspecified)	8.25%	-10.8%	-9.4%	13.3%	3.85%	-26.4%
CC(C)C1CC[C@H](C)C[C@@H]1OC(=O)C(C(=O)O[C@H]1C[C@@H](C)CCC1C(C)C)C(O)[C@@H]1OC(C)(C)O[C@H]1C1COC(C)(C)O1 (stereo partly specified)	73.8% (active)	90.8% (active)	91.9% (active)	44.7%	90.8% (active)	56.9%
C1=Nc2ccccc2Cn2nncc21	19.7%	21%	43.1%	18.4%	17.1%	41.5%
CCN(CC)CCOc1ccc(/C=C(\C#N)c2ccc(OCCN(CC)CC)cc2)cc1	56.5%	28.6%	30.4%	56%	24.1%	18%
CSc1cc(C)c(O)c(CO)c1	6.7%	2.9%	18.2%	-2.35%	12.7%	3%
O=[N+]([O-])c1ccc(NN=C2CN3CCN(C2)c2ccccc23)c([N+](=O)[O-])c1	35.4%	20.1%	59.8%	40.8%	40.6%	35.1%
Cc1ccc(S(=O)(=O)c2ccc(C)cc2[N+](=O)[O-])c([N+](=O)[O-])c1	-58.1%	-52.1%	-25.4%	-6.2%	-19.9%	-44.6%
C[C@@H](CO)OCOCc1ccccc1	7.5%	-1.25%	4%	18.5%	7.3%	19.5%
Clc1cccc(-c2sc(-c3ccsc3)cc2Cc2ccsc2)c1	-21.2%	-20.1%	-22.1%	-28.6%	-24.1%	2.1%
NNC1=Nc2ccc(Cl)cc2C(=S)N2CSCC12 (stereo unspecified)	-1.05%	-3.1%	-11.7%	-11.8%	-8.95%	9.25%
Cc1cc(NS(=O)(=O)c2ccc(NC(=O)c3cccn4c(=O)c5ccccc5nc34)cc2)no1	-24.6%	3.7%	-44%	0.8%	-14.7%	-8.8%
Cc1cc2c(SCc3ccccc3Cl)nc(N)nc2nc1C	15.7%	12.3%	5.65%	-35%	-12.6%	31.6%
CCC(C)c1cnc(CC(C)C)c(=O)[nH]1 (stereo unspecified)	8.9%	-44.2%	17.2%	4.85%	-9.6%	0.85%
CCCCCCCCCc1cc[n+](C2=C([O-])C3=C(C(=O)C2=O)C2c4ccccc4C3c3ccccc32)cc1	43.8%	50.6%	80.5% (active)	46%	53.9%	60.3%
COC(=O)C(CC(C)C)NC(=O)C(CCCN=C(N)N)NC(=O)OCc1ccccc1 (stereo not drawn) (Cbz-Arg-Leu-OMe; configuration not given here)	-27.7%	-17.6%	-15.7%	4.15%	-10.3%	-12.8%

Structure (SMILES)	growth inhibition [1]	growth inhibition [2]	growth inhibition [3]	growth inhibition [4]	growth inhibition [5]	growth inhibition [6]
C=C1CCC2(C)CCC3(C)C(CCC4C5(C)CCC(OC(C)=O)C(C)(C)C5CCC43C)C2C1C (stereo unspecified)	-4.05%	-5.9%	4.6%	1.45%	-5.15%	26.6%
Clc1cc(Cl)cc(Nc2nc3ccccc3nc2-c2cccs2)c1	-19.3%	-14%	33.2%	3.35%	-29.1%	-10.2%
COCCOC(=O)Nc1c(Cl)cccc1Cl	1.45%	-18.5%	-8.35%	5.3%	-25.6%	-8.2%
OC1=CC(C2CCCCC2)CC(O)=C1 (stereo unspecified)	2.95%	-0.65%	-4.75%	-7.9%	-59.5%	-17.1%
Clc1cnc(Oc2ccccc2)c2ccccc12	2.3%	-22.2%	-10.2%	-37.4%	-1.5%	-9.35%
Cc1ccc(Cl)cc1NC(=O)/C=C/c1ccccc1	3.05%	8.4%	6.4%	-7.35%	10.5%	18.6%
O=C(OCC1OC(c2ccccc2)OC2C(COC(=O)c3ccccc3)OC(c3ccccc3)OC12)c1ccccc1 (stereo unspecified)	4.4%	6.1%	-0.6%	6.7%	12.4%	14.1%
CNC(=S)Nc1cccc(C)c1	-3.1%	2.65%	4.55%	-8.55%	-10.4%	4.05%
COc1ccc(C(=O)C(C(=O)C(=O)Nc2ccc(Cl)c(Cl)c2)c2ccc(OC)cc2)cc1 (stereo unspecified)	-0.6%	11.2%	-34.4%	38.1%	8.95%	-17.3%
CCCCCCCC/C=C\CCCCCCCC(N)=O	-20.9%	-34.6%	-11.5%	-53%	-21.1%	-50%
Oc1c(CN2CCN(c3ccccc3)CC2)cc(Br)c2cccnc12	34%	19.9%	41.4%	-0.3%	9.4%	39.6%
N/C(=N\O)c1ccccc1	27.1%	0.6%	13.7%	15.3%	4.35%	23.1%
CCCCCCCCCCCCSCC(=O)O	-16.8%	10.8%	14.2%	-82.8%	39%	-25.8%
CCOC(=O)c1c(C)c(C)cc(C)c1C	-4.75%	-7.6%	-5.45%	6.15%	2.3%	-10.8%
Cc1ccc(-c2cc(-c3ccco3)c(C#N)c(=O)[nH]2)cc1	13.5%	-8.55%	-13.5%	16.4%	-10%	6.8%
CC(C)=CCC[C@@H](C)C1[C@@H](OC2OC(CO)C(O)C(O)C2O)CC2(C)[C@@H]3CC(=O)C4C(C)(C)[C@@H](OC5OC(CO)C(O)C(O)C5O)CC[C@@]45C[C@@]35CC[C@]12C (stereo partly specified)	-17.4%	-40%	-27.1%	-3.15%	-20.8%	-25.4%
C=Cc1ccc(C)[n+](C[Si](C)(C)O[Si](C)(C)C[n+]2cc(C=C)ccc2C)c1	-18.9%	-11.1%	-26.1%	-4.2%	-10.8%	9%
O=c1cc(-c2ccc3c(c2)OCO3)oc2ccccc12	20.4%	1.8%	6%	-2.35%	-5.25%	-3.8%
CCCCC(CC)C(=S)N1CCOCC1 (stereo unspecified)	0.95%	-30.4%	-18.8%	7.25%	-4.65%	-9.25%
CCOC(=O)NC(=O)c1cn(CCN2CCN(C(=O)NCCCCCCNC(=O)N3CCN(CCn4cc(C(=O)NC(=O)OCC)c(=O)[nH]c4=O)CC3)CC2)c(=O)[nH]c1=O	-12.3%	14.7%	-8.95%	-18.6%	-0.75%	-11.6%

From PubChem BioAssay (NCI)
